# The supplement of paper PMC12819154, “High-throughput peptide-centric local stability assay extends protein–ligand identification to membrane proteins, tissues and bacteria” (Nature Structural & Molecular Biology, 2025)
# Key:
# Assay in all cases: log2 fold change of tryptic peptide abundance, ligand vs vehicle (limited proteolysis) (log2 ratio); higher = more trypsin-susceptible (destabilized)
# UniProt P02918 = target: T1, UniProt P02918; details: peptide sequence: NSPPQYAGPIR; peptide start residue: 506; ligand concentration: 10 uM; sample: E. coli crude lysate
# T1 sequence (whole entry): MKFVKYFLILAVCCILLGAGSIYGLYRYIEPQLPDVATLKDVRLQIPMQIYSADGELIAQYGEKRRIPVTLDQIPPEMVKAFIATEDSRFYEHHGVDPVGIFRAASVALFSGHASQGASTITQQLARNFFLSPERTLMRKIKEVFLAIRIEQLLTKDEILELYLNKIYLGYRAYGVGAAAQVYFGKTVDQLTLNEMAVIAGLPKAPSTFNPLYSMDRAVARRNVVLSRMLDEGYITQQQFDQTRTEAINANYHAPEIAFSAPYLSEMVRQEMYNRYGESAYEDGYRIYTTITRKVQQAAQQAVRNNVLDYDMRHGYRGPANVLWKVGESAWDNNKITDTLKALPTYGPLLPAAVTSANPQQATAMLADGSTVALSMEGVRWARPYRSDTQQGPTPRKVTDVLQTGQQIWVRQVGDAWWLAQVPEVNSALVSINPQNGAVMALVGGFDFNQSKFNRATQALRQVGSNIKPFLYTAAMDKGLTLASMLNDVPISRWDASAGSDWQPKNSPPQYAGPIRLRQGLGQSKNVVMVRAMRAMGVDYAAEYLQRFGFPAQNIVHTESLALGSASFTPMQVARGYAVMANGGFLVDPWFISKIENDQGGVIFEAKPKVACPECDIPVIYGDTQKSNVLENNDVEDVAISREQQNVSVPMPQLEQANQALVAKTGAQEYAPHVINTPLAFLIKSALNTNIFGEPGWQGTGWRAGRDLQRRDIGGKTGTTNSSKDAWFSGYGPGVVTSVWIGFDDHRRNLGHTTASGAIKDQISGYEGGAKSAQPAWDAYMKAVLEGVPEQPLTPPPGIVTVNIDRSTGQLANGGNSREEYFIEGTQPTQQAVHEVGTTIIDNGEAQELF
# UniProt P02919 = target: T2, UniProt P02919; details: peptide sequence: QPNGQVWSPQNDDRR; peptide start residue: 542; ligand concentration: 10 uM; sample: E. coli crude lysate
# T2 sequence (whole entry): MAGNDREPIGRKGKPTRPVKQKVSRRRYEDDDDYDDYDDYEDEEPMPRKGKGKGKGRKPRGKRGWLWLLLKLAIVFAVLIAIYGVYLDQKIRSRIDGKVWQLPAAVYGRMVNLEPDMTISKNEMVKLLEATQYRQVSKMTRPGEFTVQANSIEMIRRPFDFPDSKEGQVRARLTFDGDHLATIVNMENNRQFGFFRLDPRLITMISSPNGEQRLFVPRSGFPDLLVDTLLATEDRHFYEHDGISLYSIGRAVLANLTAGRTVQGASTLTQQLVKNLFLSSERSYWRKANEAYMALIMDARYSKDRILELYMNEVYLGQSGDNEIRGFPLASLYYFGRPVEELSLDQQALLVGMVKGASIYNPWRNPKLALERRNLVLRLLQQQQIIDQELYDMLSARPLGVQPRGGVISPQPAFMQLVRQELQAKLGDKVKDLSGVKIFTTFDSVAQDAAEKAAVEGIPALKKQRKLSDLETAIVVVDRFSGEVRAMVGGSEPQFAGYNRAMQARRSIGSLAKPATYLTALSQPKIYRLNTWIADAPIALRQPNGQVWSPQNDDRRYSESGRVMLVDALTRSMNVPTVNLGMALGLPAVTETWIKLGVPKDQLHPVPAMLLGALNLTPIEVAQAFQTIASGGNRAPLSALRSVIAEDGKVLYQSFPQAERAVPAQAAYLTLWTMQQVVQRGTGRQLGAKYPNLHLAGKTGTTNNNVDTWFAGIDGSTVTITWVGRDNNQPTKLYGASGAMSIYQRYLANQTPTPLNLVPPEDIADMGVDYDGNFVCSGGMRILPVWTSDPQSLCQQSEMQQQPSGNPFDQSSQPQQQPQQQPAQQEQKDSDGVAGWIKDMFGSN
# UniProt P24228 = details: peptide sequence: AGLHQAGVDGK; peptide start residue: 403; ligand concentration: 10 uM; sample: E. coli crude lysate
# Sequence of UniProt P24228 (P24228 whole entry): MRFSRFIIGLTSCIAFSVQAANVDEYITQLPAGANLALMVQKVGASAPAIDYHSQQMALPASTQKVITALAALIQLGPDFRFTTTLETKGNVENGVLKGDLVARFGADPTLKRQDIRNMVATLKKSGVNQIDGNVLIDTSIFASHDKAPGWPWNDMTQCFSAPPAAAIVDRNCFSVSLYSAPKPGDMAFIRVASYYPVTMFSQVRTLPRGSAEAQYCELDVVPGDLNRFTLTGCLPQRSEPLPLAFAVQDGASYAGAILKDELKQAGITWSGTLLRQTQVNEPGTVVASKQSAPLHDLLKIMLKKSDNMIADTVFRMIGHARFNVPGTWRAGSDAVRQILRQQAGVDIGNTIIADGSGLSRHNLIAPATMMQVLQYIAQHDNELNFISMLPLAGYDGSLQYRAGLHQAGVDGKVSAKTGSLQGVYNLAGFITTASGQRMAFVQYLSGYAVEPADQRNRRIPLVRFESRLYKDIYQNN
# UniProt P77754 = target: T3, UniProt P77754; details: peptide sequence: DLNLTDAQK; peptide start residue: 54; ligand concentration: 10 uM; sample: E. coli crude lysate
# T3 sequence (whole entry): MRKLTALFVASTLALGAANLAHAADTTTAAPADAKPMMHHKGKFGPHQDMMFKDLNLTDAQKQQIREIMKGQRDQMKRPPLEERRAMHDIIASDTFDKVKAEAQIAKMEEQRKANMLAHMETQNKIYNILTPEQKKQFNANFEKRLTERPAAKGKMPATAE
smiles,measurement,setting,value
CC1(C)S[C@@H]2[C@H](NC(=O)[C@H](N)c3ccccc3)C(=O)N2[C@H]1C(=O)O [ampicillin],log2 fold change,UniProt P02918,-1.56
same,log2 fold change,UniProt P02919,1.86
same,log2 fold change,UniProt P24228,-3.07
same,log2 fold change,UniProt P77754,-0.675
